From PubChem
Rows were chosen to be rich in hits. Some 3.1% of all compounds tested hit in one or more screens of this group.
PAX8 inh HTS: PAX8 transcriptional activity inhibition. RMG-I TPO-luciferase reporter, SteadyGlo, 24 h. inhibition, % at 12.6 µM. hit rate 1.2% among 360,000. AID 652154;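 active means mean replicate inhibition at least 60% with every replicate also reaching 60%; inconclusive means only one of the two criteria is met; inactive means mean below 60% and not all replicates reaching 60%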;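 further: luciferase light reporting Pax8 driven TPO promoter activity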
INS-1E GSIS act: GLuc luminescence reporter in INS-1E cells, primary screen for activators of glucose-dependent secretion of insulin; activation, % at 16.6 µM; INS-1E GLuc reporter insulin secretion, 2-3 h; hit rate 0.61% among 370,000; AID 743287;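 active means lowest replicate activation of at least 40%, so every replicate reaches that level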
miR122 inh: inhibitors of miR-122 in Huh7 cells; Huh7 miR-122 Renilla luciferase sensor, 48 h; neutral wells = 0, positive control = 100; AID 602342; hit rate 0.3% among 340,000; activation (reporter increase), % at 12.5 µM;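 active means mean replicate activation score at least 90 and every replicate individually at or above 90; inconclusive means only one of the two criteria met; inactive means neither criterion met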;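 further: higher luciferase means less miR-122 activity so hits act as miR-122 inhibitors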
EWS-Fli block: blocks EWS/Fli oncoprotein-driven transcription | AID 651661 | hit rate 0.67% among 350,000 | inhibition, % at 12.6 µM | A673 NR0B1-luciferase reporter, viability-normalised;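 active means mean inhibition of at least 50% after viability correction, with every replicate also passing that limit; inconclusive means mean reaches 50% but only one of two replicates passes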;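 further: firefly luciferase signal divided by Alamar Blue viability fluorescence both relative to DMSO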
Env fusion inh: inhibitors of HIV Env-mediated cell fusion; AID 651610; hit rate 1.1% among 360,000; HeLa-JRFL Env/CEM21 cell fusion, luciferase; inhibition, % at 12.3 µM;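 active means mean replicate inhibition score of at least 50 and every replicate individually at or above 50; inconclusive means only one of the two criteria met; inactive means mean below 50 and not all replicates reaching 50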
Statin myotox sup: suppression of simvastatin myotoxicity. C2C12 myotubes + simvastatin, ATP luminescence, 48 h; scaled: DMSO 0, geranylgeraniol control 100. rescue of ATP level, % at 7.49 µM. hit rate 0.78% among 330,000. AID 602340;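 active means mean ATP rescue above about 67%, or every replicate alone reaching that limit, limit read from the data, passing the limit was not always enough; inconclusive means no clear call, values can overlap the other calls; inactive means mean under the limit and some replicate under it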;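 further: myotubes were challenged with 10 µM simvastatin during compound exposure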
A number is an active result; . = inactive; ? = inconclusive; / = no result shown; [ ] = another dose, or the depositor's remark.

SMILES	PAX8 inh HTS	INS-1E GSIS act	miR122 inh	EWS-Fli block	Env fusion inh	Statin myotox sup
Nc1nc2ccc(-c3nc4ccccc4o3)cc2s1	/	.	.	/	/	75
Cc1cccc(S(=O)(=O)NC2CCCCCCC2)c1	.	.	159	.	.	.
c1nc(NCc2ccc3c(c2)OCO3)c2cc(-c3ccc4c(c3)OCCO4)ccc2n1	.	.	/	.	.	.
O=C(CN(Cc1ccccc1)S(=O)(=O)c1ccc(F)cc1)NCCC1=CCCCC1	/	/	.	/	109	/
CCOC(=O)[C@]12CCCC=C1N(Cc1cccc3ccccc13)C(=O)[C@H](CC(=O)NCc1cccc3ccccc13)C2	.	/	/	.	.	/
CC(Oc1ccc(Br)cc1)C(=O)Nc1ccncc1 (configuration not stated)	.	.	/	.	.	/
COc1cc2c(cc1OC)C1=C(C#N)CC/C(=N\S(=O)(=O)c3ccccc3)N1CC2	.	.	.	.	.	.
Cc1cc(N)n2nc(C)c(-c3ccc(Cl)cc3)c2n1	.	.	/	.	.	/
COc1cc2c(cc1OC)CN(C(=O)Cc1ccccc1)CC2	.	63	.	.	.	.
Cc1ccc(-c2nc(C#N)c(NCC3CCCO3)o2)cc1 (configuration not stated)	.	40.3	/	.	.	/
O=Cc1s/c(=N\S(=O)(=O)c2ccccc2)n(CCCCl)c1Cl	76	.	/	55	.	/
COc1cccc(C(=O)NC(=S)N2CCN(c3ccc(C(F)(F)F)cc3[N+](=O)[O-])CC2)c1	.	.	.	63.8	.	/
C[C@@H]1CN([C@@H](C)CO)C(=O)Cc2cc(NS(=O)(=O)c3cn(C)cn3)ccc2O[C@@H]1CN(C)S(=O)(=O)c1ccccc1	.	.	.	.	.	.
COc1ccc(S(=O)(=O)Nc2cccc3c2O[C@H](CN(C)C(=O)Nc2ccc(F)cc2)[C@H](C)CN([C@@H](C)CO)C3=O)cc1	/	.	.	.	/	130
COc1ccc(C(=O)N=C2CCC(C#N)=C3c4cc(OC)c(OC)cc4CCN23)cc1	.	109	/	/	.	/
COc1ccc([N+](=O)[O-])cc1Nc1c2ccccc2nc2ccccc12	.	.	.	.	79	.
C[C@H](CO)N1C[C@H](C)[C@@H](CN(C)Cc2cncnc2)Oc2cc(C#CC3CCCC3)ccc2S1(=O)=O	.	.	95[16.7 µM]	.	.	.
COc1cc(NC(=O)CN2C(=O)CN(C)C2=O)c(C)cc1[N+](=O)[O-]	.	.	.	.	.	.
CO[C@H]1CN(C)C(=O)c2cc(NC(=O)Nc3cccc(F)c3)ccc2OC[C@H](C)N(C(=O)Nc2c(C)noc2C)C[C@@H]1C	.	.	/	.	.	.
CCCOc1ccc(/C=N/Nc2cc(N3CCOCC3)ncn2)c(O)c1	.	.	/	.	67.3	.
Cc1noc(C)c1NC(=O)Nc1ccc2c(c1)C(=O)N([C@@H](C)CO)C[C@@H](C)[C@H](CN(C)S(=O)(=O)c1c(C)noc1C)OCCCC[C@@H](C)O2	.	.	.	.	.	77
CC(C)Cc1nc2sc3c(=O)[nH]cnc3c2c2c1CCC2	/	.	125.8	/	.	.
C/C(NC(=O)c1ccccc1F)=C1\C(=O)C[C@@H]2[C@H]1C2(C)C	/	.	.	/	/	.
COc1ccc2c3c([nH]c2c1)[C@@H](CO)N(C(=O)C1CCC1)CC31CN(Cc2nccs2)C1	.	.	/	.	/	/
C[C@H](CO)N1C[C@H](C)[C@H](CN(C)C)OCCCC[C@H](C)Oc2ccc(NS(=O)(=O)c3ccccc3)cc2C1=O	.	.	.	.	.	.
SMILES	PAX8 inh HTS	INS-1E GSIS act	miR122 inh	EWS-Fli block	Env fusion inh	Statin myotox sup
Cc1cccc(C(=O)Nc2ccc(C(=O)/C=C/c3ccncc3)cc2)c1	.	.	.	71	.	.
COc1ccc(S(=O)(=O)N(C)C[C@H]2OCCCC[C@@H](C)Oc3ccc(NS(=O)(=O)c4ccc(Cl)cc4)cc3C(=O)N([C@@H](C)CO)C[C@H]2C)cc1	69	.	/	.	/	/
Cc1ccc(S(=O)(=O)Nc2ccc3c(c2)C(=O)N([C@@H](C)CO)C[C@H](C)[C@@H](CN(C)S(=O)(=O)c2ccc(C)cc2)OCCCC[C@H](C)O3)cc1	61.1	.	.	.	.	/
O=c1c2ccccc2nnn1Cc1ccccc1	.	45.4	.	.	.	.
c1ccc2c(c1)ncn2CCCCOc1ccc2c(c1)CCC2	/	/	.	/	88	/
COC(=O)c1ccc(CNC(=O)CCc2c[nH]c3ccccc23)cc1	.	50	/	.	.	.
Cc1ccc2c(c1)CCCN2C(=O)c1ccc2c(c1)OCO2	/	53.7	/	/	/	/
COc1ccc(-c2nc(-c3ccccn3)ncc2S(C)(=O)=O)cc1	.	.	/	.	.	/
O=C(C[C@H]1CC[C@H](NS(=O)(=O)c2ccccc2)[C@@H](CO)O1)N1CCC(Cc2ccccc2)CC1	.	.	/	.	/	/
CCn1c2ccccc2c2cc(NC(=O)c3cc(OC)cc(OC)c3)ccc21	96	.	/	/	.	/
Cc1ccc(-c2cc(NC=O)c3ncc(-c4cnn(C)c4)n3c2)cc1	.	/	.	56	.	.
c1ccc(/N=C2\N=C(Nc3ccccn3)c3ccccc32)nc1	79.0	.	.	.	.	.
COc1ccc2c3c(n(C)c2c1)[C@@H](CO)N(C(=O)C1CC1)CC31CCN(C(=O)C2CCOCC2)CC1	/	.	/	.	.	/
CC(C)CC#Cc1ccc2c(c1)O[C@H](CN(C)C(=O)Cc1cccnc1)[C@H](C)CN([C@H](C)CO)S2(=O)=O	.	.	/	.	.	.
